Experimental data taken from PubChem BioAssay (NCI).
Compounds without any hit were thinned out: in the full panel of roughly 83,000, 20% have a hit.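 The endpoint reported here, percent growth, reads 100 for growth as untreated, 0 for no net growth and -100 for all cells dead.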 Activity calls are given as the source filed them. The calls were made as follows: active = growth percent below 10; inactive = the rest.

Legend:
Assay in all cases: NCI-60 one-dose screen, 48 h (100 = growth as untreated, 0 = no growth, -100 = all killed)
Settings in all cases: 10 µM unless noted
SK-MEL-2 melanoma = test system: SK-MEL-2 melanoma
EKVX NSCLC = test system: EKVX NSCLC
SN12C renal = test system: SN12C renal
UO-31 renal = test system: UO-31 renal
TK-10 renal = test system: TK-10 renal
ACHN renal = test system: ACHN renal
A498 renal = test system: A498 renal
CCRF-CEM leukemia = test system: CCRF-CEM leukemia
MOLT-4 leukemia = test system: MOLT-4 leukemia
SR leukemia = test system: SR leukemia

Measured: growth

CCC1S/C(=N\N=C(/C)c2ccc[nH]2)N(c2ccccc2)C1=O (stereo not given)
active: CCRF-CEM leukemia -86.5% | MOLT-4 leukemia -50%
inactive: SK-MEL-2 melanoma 124% | EKVX NSCLC 116% | SN12C renal 116% | UO-31 renal 43% | TK-10 renal 83.5% | ACHN renal 102% | A498 renal 112% | SR leukemia 32.5%

O=C1Nc2ccc(Cl)cc2/C1=N/c1nc(-c2ccc(Cl)cc2)cs1
active: SK-MEL-2 melanoma -2.56% | TK-10 renal -15.5% | A498 renal -2.57% | CCRF-CEM leukemia 8.26% | MOLT-4 leukemia 2.22% | SR leukemia 3.05%
inactive: EKVX NSCLC 25.6% | SN12C renal 17.3% | UO-31 renal 24.6% | ACHN renal 11.9%

COc1ccc(-c2cc(-c3nnc(SCC(=O)Nc4ccc(C(C)=O)cc4)o3)c3ccccc3n2)cc1
active: SN12C renal -40.5% | UO-31 renal -70.7% | TK-10 renal -28.8% | ACHN renal -11.6% | SR leukemia -19.5%
inactive: SK-MEL-2 melanoma 40.1% | EKVX NSCLC 23.2% | A498 renal 18.3% | CCRF-CEM leukemia 32.7% | MOLT-4 leukemia 23%

C/C(=N\NC(=O)c1ccncc1)c1ccc(N)cc1
inactive: SK-MEL-2 melanoma 105% | EKVX NSCLC 101% | SN12C renal 97.1% | UO-31 renal 89.5% | TK-10 renal 103% | ACHN renal 109% | A498 renal 90.6% | CCRF-CEM leukemia 92% | MOLT-4 leukemia 92.4% | SR leukemia 85.8%

O=c1[nH]c(-c2cccc(F)c2)cc2cc(F)ccc12
inactive: SK-MEL-2 melanoma 67.4% | EKVX NSCLC 39.3% | SN12C renal 49.3% | UO-31 renal 55.8% | TK-10 renal 58.5% | ACHN renal 47% | A498 renal 21.9% | CCRF-CEM leukemia 13.6% | MOLT-4 leukemia 21.9% | SR leukemia 22.5%

CC(C)NS(=O)(=O)c1cccc(-c2ccc3c(=O)n(CCCN)c4c(c3c2)C(=O)c2ccccc2-4)c1
inactive: SK-MEL-2 melanoma 111% | EKVX NSCLC 100% | SN12C renal 113% | UO-31 renal 93.2% | TK-10 renal 96.8% | ACHN renal 101% | A498 renal 103% | CCRF-CEM leukemia 88.2% | MOLT-4 leukemia 95.6% | SR leukemia 77.6%

CC(=O)Oc1c2c(nc3c1c1ccccc1n3Cc1ccccc1)-c1ccccc1C2
inactive: SK-MEL-2 melanoma 71.4% | EKVX NSCLC 80.8% | SN12C renal 85.8% | UO-31 renal 58.2% | TK-10 renal 114% | ACHN renal 85.7% | A498 renal 82% | CCRF-CEM leukemia 91.5% | MOLT-4 leukemia 72.6% | SR leukemia 86.2%

O=C1CC23OC(C(O)c4ccccc4N12)C1C(c2ccccc2)=NOC13 (stereo not given)
inactive: SK-MEL-2 melanoma 40.8% | EKVX NSCLC 57.7% | SN12C renal 42.9% | UO-31 renal 45.1% | TK-10 renal 102% | ACHN renal 52.7% | A498 renal 71% | CCRF-CEM leukemia 68.3% | MOLT-4 leukemia 37.2% | SR leukemia 22.2%

O=C1C(=O)c2c(nc3ccc(Br)cn23)-c2ccccc21
inactive: A498 renal 39.4%
active: SK-MEL-2 melanoma -73.5% | EKVX NSCLC -71.4% | SN12C renal -89% | UO-31 renal -100% | TK-10 renal -100% | ACHN renal -100% | CCRF-CEM leukemia -32.5% | MOLT-4 leukemia -55.1% | SR leukemia -27.6%

C1=CC2=CC=C3C=CC=C4C(c5nc6c7ccccc7c7ccccc7c6[nH]5)=CC(=C1)C2C34 (stereo not given)
inactive: SK-MEL-2 melanoma 123% | EKVX NSCLC 93.5% | SN12C renal 94.6% | UO-31 renal 62.8% | TK-10 renal 127% | ACHN renal 89.6% | A498 renal 63.7% | CCRF-CEM leukemia 89.7% | MOLT-4 leukemia 73.3% | SR leukemia 76.3%

Cc1cnc(SCc2ccc(Cl)cc2Cl)nc1Nc1ccc(Cl)c(Cl)c1
inactive: SK-MEL-2 melanoma 87.9% | EKVX NSCLC 94.2% | SN12C renal 93% | UO-31 renal 74.6% | TK-10 renal 100% | ACHN renal 96.4% | A498 renal 85.7% | CCRF-CEM leukemia 85.6% | MOLT-4 leukemia 59.5% | SR leukemia 72%

CCOC(=O)c1c(C)nc2c(c1N)/C(=C/c1ccccn1)C(=O)N2Cc1ccccc1
active: SK-MEL-2 melanoma -26.1% | SN12C renal 8.15% | UO-31 renal -65.6% | TK-10 renal 2.08% | ACHN renal 0.89% | CCRF-CEM leukemia 2.47% | MOLT-4 leukemia -12.8% | SR leukemia -11.8%
inactive: EKVX NSCLC 24.8% | A498 renal 54.6%

CN1C(=O)c2cc(Cl)nc3c(NC(=O)c4cccc(Cl)c4)c(Cl)c(NC(=O)c4cccc(Cl)c4)c1c23
active: SK-MEL-2 melanoma -39% | SN12C renal -43.2% | UO-31 renal -61.8% | ACHN renal -61.7% | CCRF-CEM leukemia 7.27% | MOLT-4 leukemia -19.9% | SR leukemia -44.7%
inactive: EKVX NSCLC 27.4% | TK-10 renal 39.9% | A498 renal 96.6%

COc1ccccc1C(=O)/C=C/c1cc2cccc(OC)c2[nH]c1=O
inactive: SK-MEL-2 melanoma 20%
active: EKVX NSCLC 7.34% | SN12C renal -0.142% | UO-31 renal -48.6% | TK-10 renal 3.12% | ACHN renal 4% | A498 renal -15% | CCRF-CEM leukemia -4.86% | MOLT-4 leukemia 7.38% | SR leukemia -1.87%

CC1(C)CC[C@]2(c3nnc(-c4ccncc4)o3)CC[C@]3(C)C(=CC[C@@H]4[C@@]5(C)CCC(=O)C(C)(C)[C@@H]5CC[C@]43C)[C@@H]2C1
inactive: SK-MEL-2 melanoma 96% | EKVX NSCLC 76.3% | SN12C renal 79.7% | UO-31 renal 77.5% | TK-10 renal 128% | ACHN renal 88.7% | A498 renal 106% | CCRF-CEM leukemia 75.5% | MOLT-4 leukemia 52% | SR leukemia 63.7%
